# Over roughly 2,900 compounds, “NF-kB SEAP reporter activity, fold change vs agonist alone” has its median near 0.99; the highest 2% begin near 2.6. What follows is part of a selection rich in the highest values, with near analogues and random picks from the rest.
# Key:
# [1] = test system: RAW-Dual; test: NF-kB SEAP reporter activity, fold change vs agonist alone; higher = enhanced NF-kB activity
# Outline: (§1)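 Cytotoxic wells were those whose IncuCyte confluency was below 70% of agonist controls in both mask sets. The cells were RAW-Dual macrophages at 50,000 cells/well in DMEM on 384-well plates, dosed with 50 nL of library stock by pin tool, stimulated with a PRR agonist 1 h later, and kept at 37 °C, 5% CO2 for 20 hours. IRF and NF-κB reporter activity, as fold change over agonist-alone wells, came from supernatant read by QuantiLuc luminescence and QuantiBlue absorbance, respectively.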
# [2] = test system: RAW-Dual; test: NF-kB SEAP reporter activity, fold change vs agonist alone; cytotoxicity flag (confluency mask): cytotoxic (confluency <70% of control); higher = enhanced NF-kB activity
# Outline: as §1
# [3] = test system: RAW-Dual; test: NF-kB SEAP reporter activity, fold change vs agonist alone; cytotoxicity flag (confluency mask): not cytotoxic; higher = enhanced NF-kB activity
# Outline: as §1
# [4] = library stock concentration (final ~1000-fold dilution): 10 mM, cytotoxicity flag (confluency mask): cytotoxic (confluency <70% of control), agonist: Imiquimod (TLR7) […]
# [5] = library stock concentration (final ~1000-fold dilution): 10 mM, cytotoxicity flag (confluency mask): cytotoxic (confluency <70% of control), agonist: MPLA (TLR4) […]
# [6] = agonist: ODN 1826 (TLR9) 0.5 ug/mL
# [7] = agonist: Pam2CSK4 (TLR2/6) 0.1 ug/mL
# [8] = agonist: Pam3CSK4 (TLR2/1) 0.1 ug/mL
# [9] = library stock concentration (final ~1000-fold dilution): 2 mM, cytotoxicity flag (confluency mask): not cytotoxic, agonist: Imiquimod (TLR7) […]
# [10] = library stock concentration (final ~1000-fold dilution): 2 mM, cytotoxicity flag (confluency mask): not cytotoxic, agonist: MPLA (TLR4) […]
# [11] = library stock concentration (final ~1000-fold dilution): 10 mM, cytotoxicity flag (confluency mask): not cytotoxic, agonist: Imiquimod (TLR7) […]
# [12] = library stock concentration (final ~1000-fold dilution): 10 mM, cytotoxicity flag (confluency mask): not cytotoxic, agonist: MPLA (TLR4) […]
smiles,measurement,setting,value
CS(=O)(=O)O.O=C(Nc1cccc(Cl)c1)Nc1ncc(CCNc2ncnc3ccsc23)s1,NF-kB SEAP reporter activity,[1]; [4],0.503
same,NF-kB SEAP reporter activity,[1]; [5],0.512
CS(=O)(=O)O.O=C(Nc1cccc(Cl)c1)Nc1ncc(CCNc2ncnc3ccsc23)s1 (library stock concentration (final ~1000-fold dilution): 10 mM),NF-kB SEAP reporter activity,[2]; agonist: LPS (TLR4) 0.1 ug/mL,1
same,NF-kB SEAP reporter activity,[2]; [6],0.54
same,NF-kB SEAP reporter activity,[2]; [7],0.153
same,NF-kB SEAP reporter activity,[2]; [8],0.292
CCCCCCOc1cc(C)c(O)c(C)c1C,NF-kB SEAP reporter activity,[1]; [4],0.313
same,NF-kB SEAP reporter activity,[1]; [5],1.36
CCCCCCOc1cc(C)c(O)c(C)c1C (library stock concentration (final ~1000-fold dilution): 10 mM),NF-kB SEAP reporter activity,[2]; agonist: LPS (TLR4) 0.1 ug/mL,0.406
same,NF-kB SEAP reporter activity,[2]; [6],0.234
same,NF-kB SEAP reporter activity,[2]; [7],0.154
same,NF-kB SEAP reporter activity,[2]; [8],0.209
c1cc(-c2cnn3cc(-c4ccc(OCCN5CCCCC5)cc4)cnc23)ccn1,NF-kB SEAP reporter activity,[1]; [9],0.841
same,NF-kB SEAP reporter activity,[1]; [10],1.08
c1cc(-c2cnn3cc(-c4ccc(OCCN5CCCCC5)cc4)cnc23)ccn1 (library stock concentration (final ~1000-fold dilution): 2 mM),NF-kB SEAP reporter activity,[3]; agonist: LPS (TLR4) 0.1 ug/mL,1.38
same,NF-kB SEAP reporter activity,[3]; [6],0.365
same,NF-kB SEAP reporter activity,[3]; [7],1.32
same,NF-kB SEAP reporter activity,[3]; [8],1.28
O=C(NC(C1CC1)C(F)(F)F)c1cc(-c2cnn3cc(-c4ccc(F)cc4)cnc23)cs1 (configuration not stated),NF-kB SEAP reporter activity,[1]; [11],1.28
same,NF-kB SEAP reporter activity,[1]; [12],1.98
Cl.Cl.c1cc(-c2cnn3cc(-c4ccc(OCCN5CCCCC5)cc4)cnc23)ccn1,NF-kB SEAP reporter activity,"[1]; library stock concentration (final ~1000-fold dilution): 10 mM water, cytotoxicity flag (confluency mask): not cytotoxic, agonist: Imiquimod (TLR7) […]",0.944
same,NF-kB SEAP reporter activity,"[1]; library stock concentration (final ~1000-fold dilution): 10 mM water, cytotoxicity flag (confluency mask): not cytotoxic, agonist: MPLA (TLR4) […]",1.2
Cl.Cl.c1cc(-c2cnn3cc(-c4ccc(OCCN5CCCCC5)cc4)cnc23)ccn1 (library stock concentration (final ~1000-fold dilution): 10 mM water),NF-kB SEAP reporter activity,[3]; agonist: LPS (TLR4) 0.1 ug/mL,1.69
same,NF-kB SEAP reporter activity,[3]; [6],0.252
same,NF-kB SEAP reporter activity,[3]; [7],1.44
same,NF-kB SEAP reporter activity,[3]; [8],1.92
O=C(NC(C1CC1)C(F)(F)F)c1cc(-c2cnn3cc(-c4ccc(F)cc4)cnc23)cs1 (configuration not stated) (library stock concentration (final ~1000-fold dilution): 10 mM),NF-kB SEAP reporter activity,[3]; agonist: LPS (TLR4) 0.1 ug/mL,2.68
same,NF-kB SEAP reporter activity,[3]; [6],1.73
same,NF-kB SEAP reporter activity,[3]; [7],2.46
same,NF-kB SEAP reporter activity,[3]; [8],3.14
CCC(=C(c1ccccc1)c1ccc(OCCN(C)C)cc1)c1ccccc1 (library stock concentration (final ~1000-fold dilution): 10 mM),NF-kB SEAP reporter activity,[2]; agonist: LPS (TLR4) 0.1 ug/mL,0.687
same,NF-kB SEAP reporter activity,[2]; [6],0.447
same,NF-kB SEAP reporter activity,[2]; [7],0.398
same,NF-kB SEAP reporter activity,[2]; [8],0.525
CCC(=C(c1ccccc1)c1ccc(OCCN(C)C)cc1)c1ccccc1,NF-kB SEAP reporter activity,[1]; [4],1.53
same,NF-kB SEAP reporter activity,[1]; [5],1.52
Cc1ccccc1C(OCCN(C)C)c1ccccc1.Cl (configuration not stated),NF-kB SEAP reporter activity,[1]; [11],1.38
same,NF-kB SEAP reporter activity,[1]; [12],1.13
Cc1ccccc1C(OCCN(C)C)c1ccccc1.Cl (configuration not stated) (library stock concentration (final ~1000-fold dilution): 10 mM),NF-kB SEAP reporter activity,[3]; agonist: LPS (TLR4) 0.1 ug/mL,1.29
same,NF-kB SEAP reporter activity,[3]; [6],0.935
same,NF-kB SEAP reporter activity,[3]; [7],0.934
same,NF-kB SEAP reporter activity,[3]; [8],0.932
COc1cc(OC)cc(-c2cc3cnc(N)nc3nc2NC(=O)NC(C)(C)C)c1,NF-kB SEAP reporter activity,[1]; [11],0.989
same,NF-kB SEAP reporter activity,[1]; [12],1.1
CCN(CC)CCCCNc1ncc2cc(-c3cc(OC)cc(OC)c3)c(NC(=O)NC(C)(C)C)nc2n1,NF-kB SEAP reporter activity,[1]; [4],2.8
same,NF-kB SEAP reporter activity,[1]; [5],2.71
COc1cc(OC)cc(-c2cc3cnc(N)nc3nc2NC(=O)NC(C)(C)C)c1 (library stock concentration (final ~1000-fold dilution): 10 mM),NF-kB SEAP reporter activity,[3]; agonist: LPS (TLR4) 0.1 ug/mL,5.36
same,NF-kB SEAP reporter activity,[3]; [6],1.02
same,NF-kB SEAP reporter activity,[3]; [7],0.578
same,NF-kB SEAP reporter activity,[3]; [8],0.747
CCN(CC)CCCCNc1ncc2cc(-c3cc(OC)cc(OC)c3)c(NC(=O)NC(C)(C)C)nc2n1 (library stock concentration (final ~1000-fold dilution): 10 mM),NF-kB SEAP reporter activity,[2]; agonist: LPS (TLR4) 0.1 ug/mL,0.324
same,NF-kB SEAP reporter activity,[2]; [6],0.891
same,NF-kB SEAP reporter activity,[2]; [7],1.72
same,NF-kB SEAP reporter activity,[2]; [8],1.56
CNc1ncc2cc(-c3cc(NC(=O)NCCC(C)(C)C)c(F)cc3C)c(C)nc2n1,NF-kB SEAP reporter activity,[1]; [9],0.497
same,NF-kB SEAP reporter activity,[1]; [10],0.918
CNc1ncc2cc(-c3cc(NC(=O)NCCC(C)(C)C)c(F)cc3C)c(C)nc2n1 (library stock concentration (final ~1000-fold dilution): 2 mM),NF-kB SEAP reporter activity,[3]; agonist: LPS (TLR4) 0.1 ug/mL,1.42
same,NF-kB SEAP reporter activity,[3]; [6],0.533
same,NF-kB SEAP reporter activity,[3]; [7],0.218
same,NF-kB SEAP reporter activity,[3]; [8],0.28
O=C(c1cccc(Br)c1)N1CCC(N2CCCC2)CC1,NF-kB SEAP reporter activity,[1]; [12],1.09
O=C(NC1(c2ccccc2)CC1)c1c(CN2CCC(N3CCCCC3)CC2)c(-c2cccc(C(F)(F)F)c2)nc2cc(Br)ccc12,NF-kB SEAP reporter activity,[1]; [4],0.916
same,NF-kB SEAP reporter activity,[1]; [5],1.03
O=C(NC1(c2ccccc2)CC1)c1c(CN2CCC(N3CCCCC3)CC2)c(-c2cccc(C(F)(F)F)c2)nc2cc(Br)ccc12 (library stock concentration (final ~1000-fold dilution): 10 mM),NF-kB SEAP reporter activity,[2]; agonist: LPS (TLR4) 0.1 ug/mL,2.58
same,NF-kB SEAP reporter activity,[2]; [6],0.897
same,NF-kB SEAP reporter activity,[2]; [7],0.896
same,NF-kB SEAP reporter activity,[2]; [8],1.27
O=C(c1cccc(Br)c1)N1CCC(N2CCCC2)CC1 (library stock concentration (final ~1000-fold dilution): 10 mM),NF-kB SEAP reporter activity,[3]; agonist: LPS (TLR4) 0.1 ug/mL,1.39
same,NF-kB SEAP reporter activity,[3]; [6],0.951
same,NF-kB SEAP reporter activity,[3]; [7],1.16
same,NF-kB SEAP reporter activity,[3]; [8],0.966
CN1C(=O)C(NC(=O)c2n[nH]c(Cc3ccccc3)n2)COc2ccccc21 (configuration not stated) (library stock concentration (final ~1000-fold dilution): 10 mM),NF-kB SEAP reporter activity,[3]; agonist: LPS (TLR4) 0.1 ug/mL,1.01
same,NF-kB SEAP reporter activity,[3]; [6],1.59
same,NF-kB SEAP reporter activity,[3]; [7],1.01
same,NF-kB SEAP reporter activity,[3]; [8],1.15
CN1C(=O)C(NC(=O)c2n[nH]c(Cc3ccccc3)n2)COc2ccccc21 (configuration not stated),NF-kB SEAP reporter activity,[1]; [11],1.3
same,NF-kB SEAP reporter activity,[1]; [12],0.971

# Reference: the supplement of paper PMC10037445
